BLM inh = qHTS Assay for Inhibitors of Bloom's syndrome helicase (BLM); RecQ-like DNA helicase BLM (Homo sapiens), P54132; recombinant BLM DNA unwinding, fluorescence dequenching; Potency, µM (series often up to 56.1 µM), without a hit: at the top dose activity change, negative = inhibition, most hits filed as inhibitors; 0.2% of 350,000 active;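 note: plate controls were vehicle for no effect and no enzyme for full effect; nearly all actives have a fitted effect of over 35% in size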
Target sequence (P54132 whole entry, looked up): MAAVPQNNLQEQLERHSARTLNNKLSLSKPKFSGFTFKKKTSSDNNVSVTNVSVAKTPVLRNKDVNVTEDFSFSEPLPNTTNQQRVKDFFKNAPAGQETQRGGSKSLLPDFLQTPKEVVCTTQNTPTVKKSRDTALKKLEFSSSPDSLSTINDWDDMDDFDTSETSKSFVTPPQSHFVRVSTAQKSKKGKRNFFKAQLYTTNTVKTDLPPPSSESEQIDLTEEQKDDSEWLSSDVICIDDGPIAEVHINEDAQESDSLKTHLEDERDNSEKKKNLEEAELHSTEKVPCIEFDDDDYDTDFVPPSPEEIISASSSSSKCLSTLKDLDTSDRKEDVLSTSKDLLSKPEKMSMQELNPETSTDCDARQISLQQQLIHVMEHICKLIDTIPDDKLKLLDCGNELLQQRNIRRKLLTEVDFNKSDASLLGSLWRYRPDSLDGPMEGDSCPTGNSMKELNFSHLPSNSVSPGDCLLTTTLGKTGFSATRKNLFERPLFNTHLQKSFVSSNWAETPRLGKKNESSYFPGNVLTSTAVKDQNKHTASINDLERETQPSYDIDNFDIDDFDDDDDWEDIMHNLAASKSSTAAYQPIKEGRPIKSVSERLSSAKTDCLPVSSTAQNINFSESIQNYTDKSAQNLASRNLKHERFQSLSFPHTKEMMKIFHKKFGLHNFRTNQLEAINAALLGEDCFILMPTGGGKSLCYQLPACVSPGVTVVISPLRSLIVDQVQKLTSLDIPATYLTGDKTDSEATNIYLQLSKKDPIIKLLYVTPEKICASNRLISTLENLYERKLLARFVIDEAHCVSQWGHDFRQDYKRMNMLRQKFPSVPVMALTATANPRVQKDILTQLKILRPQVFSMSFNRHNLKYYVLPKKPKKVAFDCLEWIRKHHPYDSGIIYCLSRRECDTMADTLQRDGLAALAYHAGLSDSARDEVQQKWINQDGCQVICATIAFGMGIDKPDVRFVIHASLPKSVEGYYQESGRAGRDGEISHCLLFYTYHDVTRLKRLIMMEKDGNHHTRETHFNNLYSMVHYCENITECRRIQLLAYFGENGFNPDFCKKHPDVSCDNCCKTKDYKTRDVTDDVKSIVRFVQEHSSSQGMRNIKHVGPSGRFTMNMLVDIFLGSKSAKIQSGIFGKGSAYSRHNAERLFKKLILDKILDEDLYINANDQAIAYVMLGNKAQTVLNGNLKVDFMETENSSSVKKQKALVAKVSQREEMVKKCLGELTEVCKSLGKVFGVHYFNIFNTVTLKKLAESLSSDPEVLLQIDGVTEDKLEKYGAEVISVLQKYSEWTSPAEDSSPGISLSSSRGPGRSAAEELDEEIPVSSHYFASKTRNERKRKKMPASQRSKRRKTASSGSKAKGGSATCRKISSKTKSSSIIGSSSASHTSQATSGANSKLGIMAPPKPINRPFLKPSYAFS
JMJD2E inh = qHTS Assay for Inhibitors of Human Jumonji Domain Containing 2E (JMJD2E); Lysine-specific demethylase 4E (Homo sapiens), B2RXH2; JMJD2E catalytic domain, FDH-coupled NADH fluorescence (FDH is formaldehyde dehydrogenase); Potency, µM (top dose mostly 57.1 µM), for the others: top-dose activity change, negative = inhibition, hits mostly inhibitors; 1.6% of 230,000 active; AID 2147, 2009; active = well fitted inhibition curve with a large enough effect, not every such curve was filed as active; inconclusive = small, poorly fitted or top-dose-only effect, or another doubt; inactive = no such curve, though single readings can be large or run the other way;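 note: 0% = wells with enzyme and -100% = buffer wells without enzyme; nearly all actives have a fitted effect of over 50% in size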
L3MBTL1 block = qHTS Assay for the Inhibitors of L3MBTL1; Lethal(3)malignant brain tumor-like protein 1 (Homo sapiens), Q9Y468; AlphaScreen L3MBTL1–H3K9me1 peptide binding; Potency, µM (series often up to 57.1 µM), for the others: at the top dose activity, negative = inhibition, usual class: inhibitors; 0.66% of 230,000 active; note: nearly all actives have a fitted effect of over 60% in size
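L3MBTL1 (50 nM) pre-complexed 30 min with biotinylated H3(1-15)K9me1 peptide (75 nM), then compounds added for 30 min at room temperature; AlphaScreen streptavidin donor/nickel chelate acceptor beads (10 ug/mL final) read after 30 min dark incubation.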
RECQ1 inh-1 = qHTS Assay for Inhibitors of RecQ-Like Dna Helicase 1 (RECQ1); ATP-dependent DNA helicase Q1 (Homo sapiens), P46063; RECQ1 DNA unwinding, red fluorescence kinetic read; Potency, µM (doses to about 57.3 µM), for the others: top-dose activity, negative = inhibition, actives largely listed as inhibitors; 0.54% of 240,000 active; AID 2549, 2010;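 note: plate controls were vehicle for no effect and no enzyme for full effect; nearly all actives have a fitted effect of over 30% in size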
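50 nM RECQ1T1 preincubated 15 min with compound in Tris pH 8.0 buffer with MgCl2, DTT, Tween-20 and 2.5 ug/ml poly(dI-dC); started with 200 nM TAMRA/BHQ-2 forked duplex and 2 mM ATP. Unwinding read as fluorescence (525/598 nm), two reads 2 h apart.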
APEX1 inh = qHTS Assay for Inhibitors of the Human Apurinic/apyrimidinic Endonuclease 1 (APE1); DNA repair nuclease/redox regulator APEX1 (Homo sapiens), P27695; recombinant APE1, TAMRA/BHQ-2 abasic DNA cleavage fluorescence; 0.35% of 350,000 active; Potency, µM (titrated, usually from 65.8 µM), for inactives: top-dose activity change, negative = inhibition, actives largely listed as inhibitors; AID 2517, 2012;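 note: plate controls were vehicle for no effect and reference inhibitor for full effect; nearly all actives have a fitted effect of over 55% in size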
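Substrate: short duplex with […] THF abasic site, 5'-TAMRA and 3'-BHQ-2, 50 nM final. APE1 at 0.75 nM, preincubated 15 min RT with compound. Fluorescence increase from first to third read measured activity.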
RECQ1 inh conf = Confirmation qHTS Assay for Inhibitors of RecQ-Like Dna Helicase 1 (RECQ1); Potency, µM (doses to about 229 µM), for inactives: at the top dose activity change, negative = inhibition, hits mostly inhibitors; 28% of 610 active; RECQ1 helicase DNA unwinding, fluorescence; shares compounds with RECQ1 inh-1; note: nearly all actives have a fitted effect of over 45% in size
RECQ1 ADP FP = Counterscreen for RECQ1 Inhibitors: ADP Fluorescence Polarization Displacement Assay | shares compounds with RECQ1 inh-1 | ADP fluorescence polarization displacement counterscreen | Potency, µM (highest dose often 228 µM), for inactives: at the highest dose activity change, negative = inhibition, actives largely listed as inhibitors | 27% of 530 active | AID 2711, 2010; note: nearly all actives have a fitted effect of over 45% in size
RECQ1 inh-2 = Confirmation qHTS Assay for Inhibitors of RecQ-Like Dna Helicase 1 (RECQ1) - Round 2 Cherry Picks | 15% of 1,100 active | recombinant RECQ1 DNA unwinding, red fluorescence | shares compounds with RECQ1 inh-1 | Potency, µM (series often up to 119 µM), for the others: at the top dose activity, negative = inhibition, most hits filed as inhibitors; note: nearly all actives have a fitted effect of over 50% in size
* marks the source's active call; other numbers are inactive results; i = inactive; u = inconclusive; x = not tested or not shown; [ ] = another dose, or the depositor's remark. The entries come from a sample that favours hits as a whole. Unless noted, calls come from the whole dose curve; as a rule, active = well fitted curve in the direction sought with a large enough effect; inconclusive = small, poorly fitted or top-dose-only effect, or another doubt; inactive = no such curve, though single readings can be large; an effect the other way counts as inactive or inconclusive. Unless noted, % is set by controls: 0 for no effect and ±100 for the full control effect; potency is the fitted concentration of half-maximal effect.

SMILES	BLM inh	JMJD2E inh	L3MBTL1 block	RECQ1 inh-1	APEX1 inh	RECQ1 inh-2	others
CC[C@]1(C(=O)OC)[C@H]2C(=O)N(C)C(=O)[C@H]2[C@H]2CN(C)C(=NC)N21	x	x	-7%	x	1%	x
Cc1ccc(C)c(NC(=O)CSc2nnc(CNC(=O)c3cccs3)o2)c1	-11%	6%	x	-7%	1%	x
O=C1c2nc3cc(-c4ccco4)[nH]n3c(=O)c2CN1Cc1ccccc1	u	u	u	11µM*	-4%	-10%	RECQ1 inh conf=u;RECQ1 ADP FP=63µM*
CC(=O)Oc1ccc2ccccc2c1C(NC(=O)Cc1ccccc1)c1ccc(Cl)cc1 (centres undefined)	-12%	-19%	-2%	u	9%	-13%
CCOC(=O)/C(=C/C=C1\Sc2cc(OCC)c(OCC)cc2N1CC)C(C)=O	-1%	-27%	-3%	10µM*	u	x	RECQ1 inh conf=u;RECQ1 ADP FP=45µM*
CCC1CN(C(=O)Nc2ccc(Br)cc2F)c2ccccc2S1 (centres undefined)	-4%	x	x	x	x	x
COc1cc(Br)c(CCNC(=O)c2ccco2)cc1OC	-2%	0%	-5%[11.4 µM]	u	20%	-8%
CCOc1ccc(NC(=O)[C@@H](NC(=O)c2ccccc2)[C@@H](C)CC)cc1	-2%	4%	x	-2%	2%	x
Cc1cc(C(=O)COC(=O)c2cccn2C)c(C)n1Cc1ccco1	-18%	-13%	-57%	u	u	-18%
Cc1ccccc1NS(=O)(=O)c1cc(C(=O)N2CCc3ccccc3C2)ccc1C	-7%	-1%	-5%	u	-4%	-8%
Nc1ccc(N2CCCCCC2)cc1	-12%	u	18µM*	14µM*	u	x	RECQ1 inh conf=-3%[114 µM]
CC1C(=O)N2CCCc3cc(S(=O)(=O)N4CCN(c5ccccc5F)CC4)cc1c32 (centres undefined)	-6%	x	x	x	54%	x
CN1/C(=C\C(=O)COC(=O)c2ccc(O)c(O)c2)C(C)(C)c2ccccc21	-27%	u	-27%	25µM*	8%	40µM*
O=C(NC1(O)C(=O)c2ccccc2C1=O)c1ccccc1	u	u	u	-16%	u	x
Nc1ccc(-c2nc3ccc(C(=O)O)cc3s2)cc1	-5%	u	6%	u	u	-28%
COc1ccc(S(=O)(=O)N2CC(C(=O)O)Oc3ccc(CC(=O)O)cc32)cc1 (centres undefined)	0%	9%	-1%	-6%	-10%	x	RECQ1 inh conf=9%;RECQ1 ADP FP=5%
CC1CCCN(C(=S)SCC(=O)O)C1 (centres undefined)	0%	-1%	8%	-6%	-2%	x
CCSC1=C(C#N)C(c2ccc(C)o2)CC(=O)N1 (centres undefined)	-1%	4%	-9%	16%	22%	x
NC(=O)COC(=O)c1cc(-c2ccco2)nc2ccccc12	-3%	u	-3%	u	u	x
O=C(/C=C/c1ccc2c(c1)OCO2)Nc1nc(-c2ccccc2)cs1	-11%	u	3%	1.4µM*	9%	u	RECQ1 inh conf=-3%[114 µM];RECQ1 ADP FP=6%[91.9 µM]
O=C(CSc1c2c(nc3ccc(Cl)cc13)CCCC2)N1CCN(c2cccc(Cl)c2)CC1	-5%	x	x	x	x	x
O=C(O)CC(SCC(=O)Nc1ccc(S(=O)(=O)N2CCCC2)cc1)C(=O)O (centres undefined)	1%	-10%	7%	i	-7%	x	RECQ1 inh conf=2%;RECQ1 ADP FP=-9%
O=C(c1cccc(F)c1)N1CCN(C(=O)C(c2ccccc2)c2ccccc2)CC1	1%	x	x	x	0%[12.4 µM]	x
CC/C=C/C(=O)N1CC2(CC(c3cccc(NC(=O)CC(c4ccccc4)c4ccccc4)c3)=NO2)C[C@@H]1C(N)=O (some centres undefined)	-11%	-13%	x	-14%	29%	x
Nc1nc(Nc2cccc(Cl)c2)nc(NCCO)c1[N+](=O)[O-]	u	4%	x	u	-3%	50µM*
SMILES	BLM inh	JMJD2E inh	L3MBTL1 block	RECQ1 inh-1	APEX1 inh	RECQ1 inh-2	others
CNc1ccc(Br)cc(C(=O)/C=C/c2ccc(OC)cc2OC)c1=O	u	u	u	-15%	-9%	x
O=C(CCS(=O)(=O)c1ccc(Br)cc1)NCc1ccco1	-10%	x	x	x	-31%	x
Cc1ccc(N(C(=O)CNC(=O)c2ccco2)C(C(=O)NC2CCCC2)c2cccnc2)cc1 (centres undefined)	1%	x	x	x	21%[12.4 µM]	x
Cc1ccc(S(=O)(=O)NC2=NCN(CCOC(=O)c3ccccc3)CN2)cc1	3%	0%	x	32µM*	3%	1%
COCCN(CCOC)Cc1c(O)ccc2c1O/C(=C\c1ccco1)C2=O	-12%	x	x	x	-16%	x
COc1ccc(CNc2ncncc2-c2ccoc2)c(OC)c1	2%	x	x	12%	-3%	x
CC(C)Cc1nc2n[nH]c(N)c2c2c1CCCC2	-2%	-3%	x	-10%	5%	x
Cc1ccc(-n2c(=O)c(C#N)cc3c(=O)n4ccccc4nc32)cc1	-3%	u	-6%	35µM*	u	1%
Cc1ccnc(NC(=S)NC(=O)/C=C/c2ccco2)c1	-13%	u	x	u	u	x
CC(C)[C@@H](N)C(=O)O	-16%	x	x	i	-2%	x
Cc1[nH]n(-c2ccccc2)c(=O)c1C=Nc1ccc(S(=O)(=O)N=C(N)N)cc1	-16%	-7%	x	0%	-1%	x
COc1cc(/C=C2\CC/C(=C\c3cc(OC)c(O)c(OC)c3)C2=O)cc(OC)c1O	u	u	28µM*	14µM*	u	2.8µM*
